Among all 3,200 compounds or so, about 110 (3.4%) showed an effect of 50% or more. The sample as a whole holds a higher share of strong results than the screen did.
system: T1, V. cholerae SAD30; parameters: species or system S. aureus MSSA476 (TSB) or V. cholerae SAD30 (LB); 384-well bacterial growth screen at 25 uM, OD600 relative to DMSO control; details: relative growth, OD600, LB; 25 µM; inhibitor
T1 construct: SAD30

Compound | % of control remaining [%]
CC(Cl)C(=O)NCC1CN(c2nncs2)CCO1 (stereo not drawn) [7-O03, 2-chloro-N-{[4-(1,3,4-thiadiazol-2-yl)morpholin-2-yl]methyl}propanamide] | 90.798
CS(=O)(=O)N1CCCc2cc(C(=O)CCl)ccc21 [10-H19, 2-chloro-1-(1-methanesulfonyl-1,2,3,4-tetrahydroquinolin-6-yl)ethan-1-one] | 22.9106
O=C(CCl)Nc1cccc(S(=O)(=O)N=C2CCCCCN2)c1 [4-D08, N-{3-[(azepan-2-ylidene)sulfamoyl]phenyl}-2-chloroacetamide] | 107.656
O=C(CCl)c1ccc(F)cc1F [10-I18, 2-chloro-1-(2,4-difluorophenyl)ethan-1-one] | 22.7547
N#CC(=Cc1ccc(C#N)cc1)C(=O)Nc1cccc(Cl)c1Cl [8-J05, 2-cyano-3-(4-cyanophenyl)-N-(2,3-dichlorophenyl)prop-2-enamide] | 72.9436
COc1cccc(N2C(=O)C=CC2=O)c1 [10-K03, 1-(3-methoxyphenyl)-2,5-dihydro-1H-pyrrole-2,5-dione] | 23.8457
Cc1ccc(SCCNC(=O)CCl)cc1 [4-K21, 2-chloro-N-{2-[(4-methylphenyl)sulfanyl]ethyl}acetamide] | 111.279
C=CC(=O)N1CCC(c2nc(C3CC3)no2)C1 (stereo not shown) [2-E09, 1-[3-(3-cyclopropyl-1,2,4-oxadiazol-5-yl)pyrrolidin-1-yl]prop-2-en-1-one] | 93.9014
C=CC(=O)N1CCC(C(=O)NC2CCCc3cc(F)ccc32)CC1 (stereo not drawn) [2-K18, N-(6-fluoro-1,2,3,4-tetrahydronaphthalen-1-yl)-1-(prop-2-enoyl)piperidine-4-carboxamide] | 78.153
O=C(CCl)c1ccc(Oc2ccccc2)cc1 [10-G20, 2-chloro-1-(4-phenoxyphenyl)ethan-1-one] | 25.2484
C=CC(=O)N1CCC(C(=O)NCCc2c(C)n[nH]c2C)CC1 [2-D04, N-[2-(3,5-dimethyl-1H-pyrazol-4-yl)ethyl]-1-(prop-2-enoyl)piperidine-4-carboxamide] | 106.099
Cc1ccc(S(=O)(=O)NC2CN(C(=O)CCl)C2)cc1 [5-E07, N-[1-(2-chloroacetyl)azetidin-3-yl]-4-methylbenzene-1-sulfonamide] | 95.6604
O=C(CCl)NCCCC1CCCCC1 [6-O05, 2-chloro-N-(3-cyclohexylpropyl)acetamide] | 100.256
CC(C#N)Oc1ccc(C=C(C#N)C(=O)Nc2ccccc2Cl)cc1 (stereo not drawn) [9-E05, N-(2-chlorophenyl)-2-cyano-3-[4-(1-cyanoethoxy)phenyl]prop-2-enamide] | 89.259
O=C(CCl)Nc1ccccc1Sc1ccc(Cl)cc1 [4-O13, 2-chloro-N-{2-[(4-chlorophenyl)sulfanyl]phenyl}acetamide] | 72.9782
C=CC(=O)Nc1cc(NC(=O)C2(OC)CCOC2)ccc1F (stereo not drawn) [3-D05, N-[4-fluoro-3-(prop-2-enamido)phenyl]-3-methoxyoxolane-3-carboxamide] | 99.5001
Cc1cccc(-n2c(C)cc(C(=O)CCl)c2C)c1 [10-A22, 2-chloro-1-[2,5-dimethyl-1-(3-methylphenyl)-1H-pyrrol-3-yl]ethan-1-one] | 108.163
N#CC(=Cc1cc([N+](=O)[O-])ccc1Cl)C(N)=O [8-F21, 3-(2-chloro-5-nitrophenyl)-2-cyanoprop-2-enamide] | 76.0707
CS(=O)(=O)Nc1ccc(C(=O)CCl)cc1 [10-D19, N-[4-(2-chloroacetyl)phenyl]methanesulfonamide] | 31.3267
O=C1CCc2cc(C(=O)CCl)ccc2N1 [10-M03, 6-(2-chloroacetyl)-1,2,3,4-tetrahydroquinolin-2-one] | 23.534
CC(Cl)C(=O)NCCc1cn(C)nn1 (stereo not shown) [7-A14, 2-chloro-N-[2-(1-methyl-1H-1,2,3-triazol-4-yl)ethyl]propanamide] | 82.7358
COc1ccccc1CNC(=O)C(C)Cl (stereo not drawn) [5-M21, 2-chloro-N-[(2-methoxyphenyl)methyl]propanamide] | 101.376
O=C(CCl)c1c[nH]c2ccncc12 [10-K05, 2-chloro-1-{1H-pyrrolo[3,2-c]pyridin-3-yl}ethan-1-one] | 101.305
Cc1ccc(CC(=O)CCl)cc1 [10-O13, 1-chloro-3-(4-methylphenyl)propan-2-one] | 100.058
CCCn1c(C)cc(C=C(C#N)C(=O)N2CCC2)c1C [8-L08, 2-(azetidine-1-carbonyl)-3-(2,5-dimethyl-1-propyl-1H-pyrrol-3-yl)prop-2-enenitrile] | 60.707

Compound | % of control remaining [%]
CC(Cl)C(=O)N(CCc1ccc(F)cc1F)C(C)C (stereo not drawn) [6-D18, 2-chloro-N-[2-(2,4-difluorophenyl)ethyl]-N-(propan-2-yl)propanamide] | 71.5897
Cc1ccc(C(=O)CCl)o1 [10-A09, 2-chloro-1-(5-methylfuran-2-yl)ethan-1-one] | 117.514
N#CC(=Cc1ccc(-c2ccccc2Cl)o1)C(=O)N1CCCCC1 [8-F20, 3-[5-(2-chlorophenyl)furan-2-yl]-2-(piperidine-1-carbonyl)prop-2-enenitrile] | 64.378
COc1ccc(C=C(C#N)C(=O)Nc2c(C)cccc2C)cc1OC [8-A17, 2-cyano-3-(3,4-dimethoxyphenyl)-N-(2,6-dimethylphenyl)prop-2-enamide] | 86.6757
C=CC(=O)NCCCc1conc1C [2-N13, N-[3-(3-methyl-1,2-oxazol-4-yl)propyl]prop-2-enamide] | 87.88
COc1ccc(Cl)cc1N1C(=O)C=CC1=O [10-K10, 1-(5-chloro-2-methoxyphenyl)-2,5-dihydro-1H-pyrrole-2,5-dione] | 24.1574
CC(Cl)C(=O)Nc1ccccc1Sc1ccccc1 (stereo not drawn) [6-H10, 2-chloro-N-[2-(phenylsulfanyl)phenyl]propanamide] | 56.4224
CC(NC(=O)CCl)C(=O)N1CCS(=O)(=O)CC1 (stereo not shown) [5-K14, 2-chloro-N-[1-(1,1-dioxo-1lambda6-thiomorpholin-4-yl)-1-oxopropan-2-yl]acetamide] | 88.7675
C=CC(=O)Nc1ccc(C(N)=O)nc1OC [1-E18, 6-methoxy-5-(prop-2-enamido)pyridine-2-carboxamide] | 89.6861
COC(=O)c1cccc(C(=O)CCl)c1 [10-I11, methyl 3-(2-chloroacetyl)benzoate] | 32.4177
COc1ccc(CCNC(=O)CCl)cc1 [5-H12, 2-chloro-N-[2-(4-methoxyphenyl)ethyl]acetamide] | 68.593
CN(CCOc1ccc(Cl)cc1)C(=O)CCl [5-D16, 2-chloro-N-[2-(4-chlorophenoxy)ethyl]-N-methylacetamide] | 80.0252
Cc1cc(C(=O)CCl)c(C)n1CC(N)=O [10-O16, 2-[3-(2-chloroacetyl)-2,5-dimethyl-1H-pyrrol-1-yl]acetamide] | 94.6035
C=CC(=O)NC(c1ccc(C)cc1)C(C)S(C)(=O)=O (stereo not shown) [2-A10, N-[2-methanesulfonyl-1-(4-methylphenyl)propyl]prop-2-enamide] | 94.3646
Cc1cc(C(=O)CCl)c(C)n1-c1ccc(Cl)c(Cl)c1 [10-D18, 2-chloro-1-[1-(3,4-dichlorophenyl)-2,5-dimethyl-1H-pyrrol-3-yl]ethan-1-one] | 108.475
O=C(CCl)c1c[nH]c(C(=O)N2CCCC2)c1 [10-A16, 2-chloro-1-[5-(pyrrolidine-1-carbonyl)-1H-pyrrol-3-yl]ethan-1-one] | 108.475
Cn1cc(C=C(C#N)C(=O)Nc2ccccc2F)c(-c2ccncc2)n1 [9-L15, 2-cyano-N-(2-fluorophenyl)-3-[1-methyl-3-(pyridin-4-yl)-1H-pyrazol-4-yl]prop-2-enamide] | 89.6669
C=CC(=O)N(CC)CC(=O)N1CC(C)(C)C1c1nccn1C (stereo not shown) [2-J16, N-{2-[3,3-dimethyl-2-(1-methyl-1H-imidazol-2-yl)azetidin-1-yl]-2-oxoethyl}-N-ethylprop-2-enamide] | 90.3503
Cc1cc(C(=O)CCl)c(C)n1-c1ccccc1 [10-L20, 2-chloro-1-(2,5-dimethyl-1-phenyl-1H-pyrrol-3-yl)ethan-1-one] | 100.682
C#CCN1C(=O)C=CC1=O [10-F09, 1-(prop-2-yn-1-yl)-2,5-dihydro-1H-pyrrole-2,5-dione] | 15.1179
C=CC(=O)Nc1c(OC)nc(Cl)nc1OC [1-B14, N-(2-chloro-4,6-dimethoxypyrimidin-5-yl)prop-2-enamide] | 48.0864
O=C(CCl)Cc1ccc(F)cc1F [10-G17, 1-chloro-3-(2,4-difluorophenyl)propan-2-one] | 31.4826
COc1ccc(NC(=O)CCl)c([N+](=O)[O-])c1 [4-I21, 2-chloro-N-(4-methoxy-2-nitrophenyl)acetamide] | 107.311
CCc1ccccc1NC(=O)CN(C)C(=O)CCl [6-L06, 2-chloro-N-{[(2-ethylphenyl)carbamoyl]methyl}-N-methylacetamide] | 89.1838
